Assay outcomes: PubChem BioAssay, several laboratories
Hits are enriched below; roughly 2.2% of the tested compounds scored in any of these assays.
APP transl inh: APP translation inhibition; inhibition, % at 2 µM; SH-SY5Y APP 5'UTR-luciferase reporter, luminescence; actives 0.82% (n = 190,000); AID 1285;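 active means inhibition above a set limit, derived from the sample mean plus 3 SD, cut at about 45% in these data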
BaF3 parental: reduces parental Ba/F3 cell viability, JAK2V617F counter-screen; CellTiter-Glo ATP luminescence; inhibition, % at 5.6 µM; actives 1.1% (n = 220,000); AID 1486;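 active means inhibition above a per-campaign cutoff, the mean inhibition of all tested compounds plus 3 SD, cut at about 27% in these data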
aSyn UTR inh: 5' untranslated region of α-synuclein, MLPCN primary screen. alpha-synuclein 5'UTR reporter, inhibitor activity. AID 1813. inhibition, % (tested at 7.5 µM). actives 0.82% (n = 300,000); in the data active means inhibition above about 60%;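 further: H4 neuroglioblastoma cells stably carrying SNCA 5'UTR luciferase fusion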
Ba/F3 V617F tox: loss of viability in JAK2V617F-driven Ba/F3 cells; inhibition, % at 5.6 µM; Ba/F3 EpoR-JAK2V617F viability, ATP luminescence; actives 1.1% (n = 220,000); AID 1446;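 active means inhibition above the campaign mean plus 3 SD over all tested compounds, cut at about 24% in these data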;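 further: cytokine-independent growth of Ba/F3 cells driven by EpoR plus mutant JAK2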
KLF5 inhibitor: inhibitors of KLF5 expression | DLD-1 KLF5 promoter-luciferase reporter, luminescence | inhibition, % at 5 µM | actives 0.23% (n = 290,000);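 active means inhibition above a per-plate limit of that plate's mean compound inhibition plus 3 SD, cut at about 60% in these data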;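 further: higher means less KLF5 promoter-driven luciferase light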
IEC-6 cytotox: IEC-6 cytotoxicity, counter-screen for KLF5 inhibitors; luminescence viability; inhibition, % at 5 µM; actives 0.78% (n = 290,000); AID 1825; in the data active means inhibition above about 22%
Numbers stand for hits; – = inactive; ? = inconclusive; · = no result shown.

SMILES	APP transl inh	BaF3 parental	aSyn UTR inh	Ba/F3 V617F tox	KLF5 inhibitor	IEC-6 cytotox
O=C(CN1C(=O)CC(c2ccccc2)S(=O)(=O)c2ccccc21)N1CCCC1 (stereo unspecified)	–	–	–	–	–	–
COc1ccc(C(=O)N/N=C/c2ccc(OC(=O)c3ccccc3)cc2)cc1	–	–	–	–	–	–
CCN(CC)c1ccc(/C=N/NC(=O)Cc2cccs2)c(O)c1	63.8	–	?	–	–	–
O=c1[nH]c(/C=C/c2cccc3ccccc23)nc2ccccc12	–	–	–	–	–	–
NC(=O)Nc1ccc(Nc2ccccc2)cc1	·	–	–	–	–	–
Clc1ccc(C2Nc3cccc4cccc(c34)N2)cc1Cl	·	·	–	·	–	–
Cc1nc(-c2ccccc2)sc1C(=O)NN	72.7	–	–	–	–	–
COc1ccc(S(=O)(=O)N2CCC(C(=O)NCc3ccncc3)CC2)cc1C	·	·	–	·	–	–
Cc1ccc2c(c1)S/C(=C/c1ccc[n+](CCO)c1)N2C	–	68	–	87	–	–
Cc1ccc2c(c1)Cc1nc3ccccc3nc1-2	–	–	71	–	–	–
CCC1(CC)NC(=O)N(CC(=O)OCC(=O)Nc2sccc2C#N)C1=O	–	–	–	–	–	–
CCC(=O)Nc1ccc2c(c1)nc1n2CCN(CCOC)C1	·	·	–	·	–	–
Oc1c(C(Nc2ccccn2)c2ccccn2)ccc2cccnc12 (stereo unspecified)	–	–	–	–	–	–
Cc1ccc(Cc2cnc(NC(=O)c3cccs3)s2)cc1	–	–	–	–	–	–
N#Cc1ccccc1OCC(=O)N(C1CCCCC1)C1CCS(=O)(=O)C1 (stereo unspecified)	·	·	–	·	·	·
COc1ccc(OCc2n(CC(=O)OC3CC(C)CCC3C(C)C)c3ccccc3[n+]2C)cc1 (stereo unspecified)	·	100	–	99	–	–
Cc1cccc(N=Nc2ccc(O)c3ncccc23)c1	72.4	–	73.0	–	–	–
Cc1ccc(NC(=S)NNC(=O)CSc2nc3ccccc3c(=O)n2-c2ccc(C)cc2)cc1	–	42.8	–	–	–	–
Cn1c(-c2ccccc2)cnc1SCC(=O)N1CCCCC1	–	–	83	–	–	–
Nc1c(C(=O)N2CCOCC2)sc2nc3c(cc12)CCCC3	·	·	76	·	–	–
Cc1ccc2nc(N/C(=N/S(=O)(=O)c3ccc(F)cc3)c3ccccc3)sc2c1	–	–	–	–	–	–
CCOC(=O)c1c(CNc2ccncc2)n(C)c2cc(Br)c(O)cc12	–	41	–	38	–	–
N#Cc1cc2cc3c(cc2nc1SCC(=O)N1CCOCC1)OCCO3	·	·	109.6	·	–	–
Cn1cc([N+](=O)[O-])c(C(=O)Nc2cc(Oc3cccnc3)cc([N+](=O)[O-])c2)n1	96.5	50.7	–	65.8	–	24.0
O=C(Cn1cc(C(=O)C(F)(F)F)c2cc(Br)ccc21)N1CCOCC1	–	–	–	–	–	–
SMILES	APP transl inh	BaF3 parental	aSyn UTR inh	Ba/F3 V617F tox	KLF5 inhibitor	IEC-6 cytotox
CCn1c(SCc2ccccc2)nnc1-c1cccs1	–	42	–	41	–	–
O=C(NNS(=O)(=O)c1ccc2ccccc2c1)c1cc(-c2ccccn2)nc2ccccc12	–	–	–	–	–	–
Cc1ccc(C)c(-n2c3nc(=O)[nH]c(=O)c-3cc3cc([N+](=O)[O-])ccc32)c1	90.9	56.4	·	–	–	–
CC(C)(C)c1ccc(Cn2cnc(-c3ccc([N+](=O)[O-])cc3)c2)cc1	–	38.6	–	–	–	–
COc1cccc(/C=N/Nc2nc(Nc3ccccc3)nc(-n3nc(C)cc3C)n2)c1O	79.1	–	–	–	–	–
Cc1cc(Sc2nnc(N)s2)c2ccccc2n1	·	76.8	–	96.1	–	–
Cc1ccc(N=CC=C2OC(C)(C)C(C)(C)O2)c(C)c1	–	–	–	–	–	–
Cc1ccc(CSCCNS(=O)(=O)c2ccc(C)cc2)cc1	–	–	–	–	–	–
COc1ccc(CCN2CC(C(=O)NCCc3cccnc3)CCC2=O)cc1 (stereo unspecified)	·	·	–	·	–	–
CCOc1ccc(S(=O)(=O)N(CC)CC(=O)NCc2ccccn2)cc1C	·	·	–	·	–	–
CCCNC(=O)CCn1nc(-c2ccc(Cl)cc2)c2ccccc2c1=O	·	–	82.1	–	–	–
Cc1cc(=O)[nH]c(SCC(=O)N2CCCc3ccccc32)n1	65.3	–	–	–	–	–
O=c1oc(-c2ccccc2)nc2ccsc12	·	39.3	–	–	–	–
O=C1c2ccccc2C(=O)C1c1ccnc2ccccc12	–	–	88.8	–	–	–
CC1CCC(C(C)C)C(OC(=O)C[n+]2cc(-c3ccc(Cl)cc3)n3c2CCC3)C1 (stereo unspecified)	·	–	–	–	–	–
COc1ccc(OC)c(-c2csc(NC(=O)C3=COCCO3)n2)c1	·	·	–	·	·	·
Cc1ccccc1Cn1nnc(C(=O)Nc2cccc(C)c2C)c1N	–	31.9	–	25.9	–	–
CC[n+]1c(/C=C/c2c[nH]c3ccccc23)ccc2cc(C)ccc21	–	78.8	·	91.2	–	–
CC#CC[N+](C)(C)CCCCCCCCCC	·	79	–	95	–	–
Cc1cc(/C=c2/sc3nc4ccccc4n3c2=O)c(C)n1-c1ccccn1	60	–	88	–	–	–
CCOc1ccc(/C=C2\SC(=S)N(CCCC(=O)NCCCN3CCOCC3)C2=O)cc1	·	·	84.4	·	–	–
CCCC(=NCCc1c(C)[nH]c2ccccc12)C1=C(O)CC(c2ccccc2)CC1=O (stereo unspecified)	84	–	86	–	–	–
c1ccc(Nc2nc(N3CCOCC3)nc(N3CCOCC3)n2)cc1	–	–	–	–	–	–
COc1ccc(N=CC2=C(O)c3ccccc3C2=O)c(OC)c1	–	–	63	–	–	–
COc1ccc(OCC(=O)OCC(=O)NCc2ccc(F)cc2)cc1	64	–	–	–	–	–
SMILES	APP transl inh	BaF3 parental	aSyn UTR inh	Ba/F3 V617F tox	KLF5 inhibitor	IEC-6 cytotox
Cc1cc(Sc2nnc(/N=C/N(C)C)s2)c2ccccc2n1	·	73.3	·	90.4	–	–
CCCCC(C(=O)NC1CCCC1)N(C(=O)c1snc(C(N)=O)c1N)c1ccc(C)cc1 (stereo unspecified)	·	·	–	·	–	–
Nc1ccc2oc(-c3cccc4ccccc34)nc2c1	49	–	71	–	–	–
Cc1cccc(NS(=O)(=O)c2c(C(=O)N3CCOCC3)c(C)n(C)c2C)c1C	·	·	–	·	–	–
COc1ccc(/C=N/NC(=O)c2cccnc2)cc1CSc1nc2ccccc2s1	54	–	–	–	–	–
COc1cccc(/C=N/NC(=O)N/N=C/c2cccc(OC)c2O)c1O	·	·	?	·	–	–
Cc1c(Cl)cccc1N=C(N)N=C(N)N	–	81	–	–	–	–
CCCN1CCC(=NNc2ccc(S(=O)(=O)N(CC)CC)cc2[N+](=O)[O-])CC1	53	–	79	–	–	–
COC(=O)c1c(NC(=O)c2nc3ccccc3s2)sc2c1CC(C)(C)NC2(C)C	–	–	104	–	–	–
